High-throughput results from PubChem.
Only a selection was taken, and hits are over-represented in it overall.
Sa growth inh – S. aureus growth inhibition at 42 and 30 °C, primary screen, LtaS inhibitor project, RN4220, two temperatures | OD600, 20 h, 42 °C; stronger effect = lower value | relative growth, % (no concentration beside the values) | hit rate 0.53% among 170,000 | AID 720641, 2013;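 active means relative growth at most 50% at the other temperature and 20+ points below 30 °C, or under 10% at both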
Sa helicase inh – inhibitors of S. aureus replicative helicase, primary screen, biochemical, fluorescence unwinding readout; replicative DNA helicase (DnaC/DnaB), Staphylococcus aureus; purified S. aureus helicase, fluorescence unwinding assay; inhibition, % (test concentration not listed); hit rate 0.05% among 120,000; AID 485395, 2010; in the data active means inhibition above about 25%, passing the limit was not always enough
Of the large screens only hits and unclear results are named; the others gave an inactive call; ! = a repeat was not active.

Cc1[nH]n(-c2nc3ccccc3s2)c(=O)c1C1OC(=O)c2ccccc21 (stereo not drawn)	none
CCc1c(C)sc2c1CCN(Cc1ccccc1F)C2c1ccccc1 (stereo not drawn)	Sa growth inh -1.3 (no result: Sa helicase inh)
COC(=O)c1ccc(C(c2cc3c(cc2O)OCO3)N2CCN(c3ccccc3)CC2)cc1 (stereo not drawn)	Sa growth inh -0.2
CC[N+](C)(CC)Cc1ccccc1	none
CCOC(=O)CC(=O)C1CCN(C(=O)OC(C)(C)C)CC1	none
Cc1ccc(Nc2nc(CN(C)CCCc3[nH]nc(N)c3C#N)cs2)cc1	Sa growth inh -1.1
CC(C)COC(=O)N1CCCC1C(=O)Nc1ccccc1 (stereo not drawn)	none
C#CCSc1nc2c(c(=O)[nH]1)C(c1ccccc1)CC(=O)N2 (stereo not drawn)	none
Cc1ccc(-c2cc(-c3ccccc3)no2)c(O)c1	none
CC(Oc1ccc(C#N)cc1)C(=O)Nc1cc(Cl)ccc1-n1cncn1 (stereo not drawn)	none
CCCCCCCCCCCCC[N+](C)(C)Cc1ccccc1	Sa growth inh -0.8 (no result: Sa helicase inh)
O=C(NCCc1ccccc1)c1sc(=S)n2c1[nH]c(=O)c1ccccc12	none
CN1/C(=C/C#N)Sc2ccccc21	none
CC(NC=O)c1nc2ccccc2n1C/C=C/c1ccccc1 (stereo not drawn)	none
CCc1c(C)sc2c1CCN(Cc1cccc(OC)c1)C2c1ccccc1 (stereo not drawn)	Sa growth inh -1.1 (no result: Sa helicase inh)
Cc1c(CN(C)C)c2c(n1Cc1ccccc1)C(=O)c1ccc(Br)cc1-2	none
O=C(/C=C/C=C/c1ccccc1)c1ccc(Cl)cc1	none
CCc1c(C)sc2c1CCN(C(=O)Nc1cc(OC)c(OC)c(OC)c1)C2c1ccccc1 (stereo not drawn)	none (no result: Sa helicase inh)
O=C(Nc1ccc(Cl)c(Cl)c1)OCc1ccco1	none
CCc1ccc2[nH]c(=O)c(CNC3CCCC3)cc2c1	none
Oc1cc2c(cc1C(c1ccc(C(F)(F)F)cc1)N1CCOCC1)OCO2 (stereo not drawn)	none (no result: Sa helicase inh)
CCN1CCN(C(=O)NC(C(=O)N[C@@H]2C(=O)N3[C@@H]2SC(C)(C)[C@@H]3C(=O)O)c2ccccc2)C(=O)C1=O (stereo partly drawn)	Sa growth inh -0.3 (no result: Sa helicase inh)
Cn1c(-c2cc3ccc(OC(=O)c4ccco4)cc3oc2=O)nc2ccccc21	none
COc1cccc(C(=O)NCc2nc(-c3ccccc3Cl)no2)c1	none
NNC(=S)Nc1ccc2c(c1)OCO2	none
c1ccc(-c2ccc3c(c2)c2c4n3CCNC4CCC2)cc1 (stereo not drawn)	Sa growth inh 0.3
Cc1cc(Nc2ncc(Cl)cc2Cl)n[nH]1	Sa growth inh 2.2
O=C(CSc1ncnc2ccccc12)OCc1ccccc1	none
CCOc1ccc(OCCCCn2ccnc2)cc1	none
CC(C)(C)c1ccccc1OCCCCCn1ccnc1	Sa growth inh -1.0
O=C1C(Nc2ccccc2)=C(n2nnc3ccccc32)C(=O)c2ccccc21	none
CCOC(=O)c1cccc2c1-c1ccccc1/C2=N/O	Sa growth inh 44
CN(C)c1cc(NC(=O)Nc2ccccc2)c2ccccc2n1	Sa growth inh 0.0
O=C(/C=C/C=C/c1ccccc1)c1ccncc1	Sa growth inh 1.0
CC1CCc2c(N3CCC(O)CC3)c(F)cc3c(=O)c(C(=O)O)cn1c23 (stereo not drawn)	Sa growth inh -1.0 (no result: Sa helicase inh)
CCOC(=O)N/N=C1\CCCCC1C (stereo not drawn)	none
O=C(NCSCc1cccc(C(F)(F)F)c1)Nc1ccc(F)c(Cl)c1	Sa growth inh 9.0 (no result: Sa helicase inh)
CCN1/C(=C/c2ccc3cc(C)ccc3[n+]2C)Sc2cc(OC)ccc21	Sa growth inh -1.5
CN(C)c1ccc(C(c2cc3c(cc2O)OCO3)N2CCCCC2)cc1 (stereo not drawn)	Sa growth inh 0.9
CSc1ncc(C(=O)Nc2nc3ccccc3s2)cn1	none
N=C1S/C(=C\c2ccc(F)cc2)C(=O)N1c1nccs1	Sa growth inh 5.1
CNC(=O)Sc1ccccc1Cl	Sa growth inh -0.6 (no result: Sa helicase inh)
Cc1cc(=O)[nH]c2cc3c(cc12)C(C)(C)C(C)N3C (stereo not drawn)	none
CCN1/C(=C/c2scc[n+]2C)C=C(C)c2cc(OC)c3ccccc3c21	Sa growth inh -1.3
CC(O)CN=c1cc(-c2ccccc2)oc2ccc(Cl)cc12 (stereo not drawn)	none
Cc1ccc2oc(-c3ccccc3)cc(=NCCN(C)C)c2c1	none
Oc1ccccc1-c1cc(C(F)(F)C(F)F)no1	Sa growth inh 1.5
CCc1ccc(NS(=O)(=O)c2ccc(-n3cccn3)cc2)cc1	none
CCC[C@@H]1C[C@@H](C(=O)N[C@@H]([C@H]2O[C@H](SC)[C@H](O)[C@@H](O)[C@H]2O)[C@@H](C)O)N(C)C1	Sa growth inh 0.0 (no result: Sa helicase inh)
CC(C)(C)c1ccccc1OCC(=O)Nc1ccc(OCc2ccccc2)cc1	none
C[n+]1ccc(/C=C/c2ccc(N3CCCC3)o2)cc1	Sa helicase inh 57.0
CNC(=O)NC(=O)CSc1nc2ccccc2s1	none
COc1ccc(-c2cc(-c3nc4c5ccccc5ncn4n3)[nH]n2)cc1	none
NC(=O)c1cc(NC(=O)/C=C/c2cccc(F)c2)cc(C(N)=O)c1	none
CC[n+]1c(/C=C/Nc2ccccc2)sc2ccccc21	none
CC(C)CNC(=O)c1ccc(COCC(F)(F)C(F)F)o1	none
COc1ccc(C(c2cc3c(cc2O)OCO3)N2CCOCC2)cc1 (stereo not drawn)	Sa growth inh 1.8
Cc1ccccc1NS(=O)(=O)C(F)(F)F	none
CCOC(=O)c1ccc(NC(=O)CSc2nccn2-c2cccc(C)c2C)cc1	none
CCCCCC(=O)C1CCCCC1=O (stereo not drawn)	none
CN(C)/C=N/N1CC(O)=C(c2nc3ccccc3s2)C1=N	none
COc1ccc(C(=O)N2CCc3cc(OC)c(OC)cc3C2C)cc1 (stereo not drawn)	none (no result: Sa helicase inh)
O=C(CSc1ccccc1Cl)N1CCCC1	none
Cc1ccc(Nc2nc(C(=O)N(C)Cc3ccccc3)cs2)cc1	none
O=C1NCC(=O)N2CCCC12 (stereo not drawn)	none
COc1ccc(Nc2cc(C)c(C#N)c3nc4ccccc4n23)cc1	none
CS(=O)(=O)c1ccc(NC(=O)CN2CSCC2=O)cc1	none
Cc1ccc(C)c(N2C(=O)c3ccc(C(=O)N4CCCN(C)c5nc6ccccc6nc54)cc3C2=O)c1	none
O=C(Nc1nc(-c2ccccc2)cs1)Oc1ccccc1	none
O=C(O)c1cn(C2CC2)c2cc(N3CCNCC3)c(F)cc2c1=O	Sa growth inh 0.7! (no result: Sa helicase inh)
COc1cc(C2Nc3c(C)cc(C)cc3-c3cc(C)nn32)cc(OC)c1O (stereo not drawn)	none (no result: Sa helicase inh)
CO[C@@]12[C@H](COC(N)=O)C3=C(C(=O)C(C)=C(N)C3=O)N1C[C@@H]1N[C@@H]12	Sa growth inh 0.0 (no result: Sa helicase inh)
Cc1c(CN(C)C)c2c(n1C)C(=O)c1ccc(Br)cc1-2	Sa helicase inh 64
CCN1CCCC1CNC(C)C(=O)Nc1ccc(Oc2ccccc2)cc1 (stereo not drawn)	none
CN(Cc1ccccc1)C(=O)COC(=O)c1ccccc1O	none
CCN(CC)C(=O)c1cc(-c2ccccc2O)on1	none
O=C(Nc1ccccc1C(=O)NCCCN1CCCC1)C1=CSCCO1	none
CN(C)/C=N/N=C/c1cc(Cl)cc(Cl)c1O	none
CCOc1cccc(C2c3c(-c4cc(C)ccc4O)n[nH]c3C(=O)N2Cc2ccco2)c1 (stereo not drawn)	Sa growth inh 35.5 (no result: Sa helicase inh)
Cc1ccc(O)c(-c2cc(C(F)(F)F)no2)c1	Sa growth inh 0.2
O=S(=O)(c1ccc(F)cc1)N1CCc2ccccc21	none (no result: Sa growth inh)
CCn1cc(C(=O)O)c(=O)c2cc(F)c(N3CCN(C(C)=O)CC3)cc21	none
Cc1ccc2c(c1)c1c3n2CCN=C3CCC1	none
